# PubChem BioAssay
# Values joined by “and” are separate entries in the source; they are usually repeats but may differ in a detail not shown here. Equal entries are not always repeated. Active and inactive are the calls of the source. Rule as the data show it, unless noted: active = inhibition above about 80%; inactive = the rest.
# What was measured:
# [1] = sensitizers of A549 cells to miR-34 induction, primary screen, imaging, A549 dox-inducible miR-34, nuclei and caspase counts (AID 1347080;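 active = compounds whose cell count with miR-34 switched on is under 0.7 times the count with it off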); conditions: A549 miR-34 inducible, Hoechst nuclei count, 48 h
# [2] = survival rescue of mitochondrial mutant cells in low glucose, primary screen, MELAS cybrids, Rieske KO mouse fibroblasts, CellTiter-Glo (AID 1508586;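 active = mean z-score across replicates of 1.96 or higher in either the MELAS or the Rieske mutant cell line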;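 also: z relative to plate mean and SD of compound and empty wells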)
# [3] = LFS_MB_P medulloblastoma growth inhibition, cell-based, chromothripsis tumors, cisplatin or BGB combos (AID 1671449); conditions: LFS_MB_P medulloblastoma cells;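 also: cells exposed for 96 hours; 0% = vehicle DMSO and 100% = killing by high DMSO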
# [4] = HDN33 neuroblastoma growth inhibition, cell-based, chromothripsis tumors, cisplatin or BGB combos (AID 1671450); conditions: HDN33 neuroblastoma cells, stronger effect = higher value;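 also: cells exposed to compound for four days; 0% = vehicle DMSO and 100% = cell killing by high DMSO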
# [5] = ICB984 medulloblastoma cell growth inhibition, synergistic combos for chromothripsis tumors, cisplatin or BGB combos (AID 1671451; call rule not given here;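 also: cells exposed for 96 hours before readout; 0% = vehicle DMSO and 100% = killing by high DMSO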); conditions: ICB984 medulloblastoma cells, drug combinations, stronger effect = higher value
# [6] = LFS_MB_1R medulloblastoma cell growth inhibition, synergistic combos for chromothripsis tumors, cisplatin or BGB combos (AID 1671452); conditions: LFS_MB_1R medulloblastoma cells, stronger effect = higher value;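 also: cells exposed for 96 hours before readout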
# [7] = HTB85 osteosarcoma cell growth inhibition, synergistic combos for chromothripsis tumors, BGB or cisplatin IC20 combos (AID 1671453); conditions: HTB85 osteosarcoma cells, drug combinations, stronger effect = higher value;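 also: cells exposed for 96 hours before readout; 0% = vehicle DMSO and 100% = high DMSO killing control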
# [8] = CRL2098 osteosarcoma cell growth inhibition, synergistic combos for chromothripsis tumors, BGB or cisplatin IC20 combos (AID 1671454); conditions: CRL2098 osteosarcoma cells, drug combinations, stronger effect = higher value;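 also: cells exposed for 96 h before readout; 0% = vehicle DMSO and 100% = killing by high DMSO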
# [9] = HD-MB03 medulloblastoma cell growth inhibition, synergistic combos for chromothripsis tumors, BGB or cisplatin IC20 combos (AID 1671455; in the data active = inhibition above about 83%;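 also: 0% = vehicle DMSO and 100% = high DMSO as cytotoxic control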); conditions: HD-MB03 medulloblastoma cells, stronger effect = higher value
# [10] = UWB1.289 ovarian carcinoma cell growth inhibition, synergistic combos for chromothripsis tumors, BGB or cisplatin combos (AID 1671456); conditions: UWB1.289 ovarian carcinoma cells, stronger effect = higher value;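 also: cells exposed to compound for four days; 0% = vehicle DMSO and 100% = killing by high DMSO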
# [11] = LFS_MB_2R medulloblastoma cell growth inhibition, synergistic combos for chromothripsis tumors, cisplatin combos (AID 1671457); conditions: LFS_MB_2R medulloblastoma cells, stronger effect = higher value;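 also: cells exposed to compound for four days before readout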
# [12] = MDA-MB-436 breast carcinoma cell growth inhibition, synergistic combos for chromothripsis tumors, BGB or cisplatin combos (AID 1671458; call rule not given here;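 also: cells exposed for 96 hours; 0% = vehicle DMSO and 100% = killing by high DMSO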); conditions: MDA-MB-436 breast carcinoma growth inhibition, drug combinations, stronger effect = higher value
# [13] = UWB1.289_BRCA1 ovarian cancer growth, cell-based, BGB or cisplatin combinations (AID 1671459); conditions: UWB1.289 BRCA1 ovarian carcinoma, drug combinations, stronger effect = higher value
# [14] = human astrocyte viability loss, single and combined drugs, cytotoxicity control for chromothriptic childhood tumor combination screen, cell-based, BGB or cisplatin IC20 combos (AID 1671460); conditions: Human astrocytes, drug combinations, stronger effect = higher value;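 also: cells exposed to compounds for 96 hours before viability readout; 0% = vehicle and 100% = killing control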
# [15] = growth inhibition of BT084 medulloblastoma cells, cell-based, ICGC_MB145, cisplatin and BGB IC40 combos (AID 1671461); conditions: drug combinations, stronger effect = higher value;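 also: cells exposed to drugs for 96 hours; 0% = vehicle DMSO and 100% = high DMSO full killing control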
# [16] = growth inhibition of RCMB18 medulloblastoma cells, cell-based, cisplatin and BGB IC40 combos (AID 1671462); conditions: stronger effect = higher value;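 also: cells exposed to compound for four days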
# [17] = growth inhibition of CRL1545 osteosarcoma cells, cell-based, cisplatin and BGB IC20 combos (AID 1671464); conditions: stronger effect = higher value;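 also: cells exposed to compound for 96 hours before readout; 0% = vehicle DMSO and 100% = high DMSO killing control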
# [18] = hESC survival regulators, cell-based (AID 493140; call rule not given here;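 also: cells exposed to compounds for four days before counting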); conditions: human embryonic stem cell survival screen; stronger effect = higher value
# [19] = liver-stage malaria parasite growth inhibition, primary screen, cell-based, HepG2, luciferase luminescence, HepG2 viability (AID 624349; in the data active = parasite load remaining mostly below about 12%, no sharp cut-off; inactive = mostly above about 10%;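 also: 100% = mean of DMSO negative control wells on the same plate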); conditions: P. berghei liver stage in HepG2, luciferase luminescence, concentration not given here; parasite load remaining: stronger effect = lower value; viability: measured here: HepG2 viability without parasites
# [20] = stronger effect = lower value, cell number ratio, induced over uninduced
# [21] = measured here: relative caspase fold change +Dox/-Dox
# [22] = measured here: total cells with miR-34 induction, stronger effect = lower value
# [23] = measured here: total cells without miR-34 induction
# [24] = MELAS cybrid survival, CellTiter-Glo 48 h, stronger effect = higher value
# [25] = Rieske KO mouse fibroblast survival, CellTiter-Glo 72 h
# [26] = measured here: combination with BGB IC40, at 0.05 µM
# [27] = measured here: with BGB IC20 combination, at 0.5 µM
# [28] = measured here: with cisplatin IC20 combination, at 0.5 µM
# [29] = measured here: combination with cisplatin, at 0.5 µM
# [30] = measured here: combination with cisplatin, at 5 µM
smiles,measurement,setting,value
Cc1cc(C=CC#N)cc(C)c1Nc1ccnc(Nc2ccc(C#N)cc2)n1,fold change,[1]; [20],0.909 (inactive)
same,fold change,[1]; [21],0.615
same,cell count,[1]; [22],5740
same,cell count,[1]; [23],6310
same,z-score,[2]; [24],-0.58 (inactive)
same,z-score,[2]; [25],1.5
same,inhibition,"[3]; at 0.5 µM, stronger effect = higher value",-21.9% (inactive)
same,inhibition,"[3]; measured here: combination with BGB IC20, at 0.005 µM",-35.7%
same,inhibition,"[3]; measured here: combination with BGB IC40, at 0.005 µM",-21.8%
same,inhibition,[3]; [26],-24.8%
same,inhibition,"[3]; measured here: combination with cisplatin, at 0.5 µM, stronger effect = higher value",-44.6%
same,inhibition,"[3]; measured here: combination with cisplatin, at 5 µM, stronger effect = higher value",-38.4%
same,inhibition,"[4]; BGB combo, at 5 µM",-13%
same,inhibition,[4]; at 0.5 µM,-0.82% (inactive)
same,inhibition,"[4]; cisplatin combo, at 5 µM",4.37%
same,inhibition,[4]; [27],-15.3%
same,inhibition,[4]; [28],22.4%
same,inhibition,"[4]; single agent, at 5 µM",-11.3%
same,inhibition,"[5]; BGB IC20 combo, at 0.005 µM",-0.887%
same,inhibition,"[5]; BGB IC40 combo, at 0.005 µM",-17%
same,inhibition,"[5]; BGB IC40 combo, at 0.05 µM",-41.8%
same,inhibition,[5]; at 0.5 µM,-20.3% (inactive)
same,inhibition,"[5]; cisplatin combo, at 0.05 µM",-45.8%
same,inhibition,"[5]; cisplatin combo, at 0.5 µM",-18.9%
same,inhibition,"[5]; cisplatin combo, at 5 µM",-30.5%
same,inhibition,"[5]; measured here: 5 uM single agent, at 5 µM",-25.1%
same,inhibition,[6]; at 0.5 µM,-21.6% (inactive)
same,inhibition,[6]; [26],-25.9%
same,inhibition,[6]; [29],2.17%
same,inhibition,[6]; [30],-13.4%
same,inhibition,[7]; at 0.5 µM,-10.2% (inactive)
same,inhibition,"[7]; measured here: with BGB IC20, at 0.5 µM",-9.74%
same,inhibition,"[7]; measured here: with BGB IC20, at 5 µM",-26.3%
same,inhibition,"[7]; measured here: with cisplatin IC20, at 0.5 µM",-28.3%
same,inhibition,"[7]; measured here: with cisplatin IC20, at 5 µM",-20.2%
same,inhibition,"[7]; single agent, at 5 µM",0.45%
same,inhibition,[8]; at 0.5 µM,-49.8% (inactive)
same,inhibition,"[8]; measured here: combination with BGB at IC20, at 0.5 µM",-61.5%
same,inhibition,"[8]; measured here: combination with cisplatin at IC20, at 0.5 µM",-40%
same,inhibition,[9]; at 0.5 µM,-1.33% (inactive)
same,inhibition,"[9]; measured here: combo with BGB at IC20, at 0.5 µM",-1%
same,inhibition,"[9]; measured here: combo with cisplatin at IC20, at 0.5 µM",-1.41%
same,inhibition,[10]; at 0.5 µM,1.47% (inactive)
same,inhibition,"[10]; measured here: inhibition with BGB combination, at 0.05 µM",-12.2%
same,inhibition,"[10]; measured here: inhibition with cisplatin combination, at 0.05 µM",6.05%
same,inhibition,[11]; at 0.5 µM,-13.3% (inactive)
same,inhibition,[11]; [29],-13.5%
same,inhibition,[11]; [30],-51.8%
same,inhibition,[12]; at 0.5 µM,-19.9% (inactive)
same,inhibition,"[12]; measured here: BGB combination, at 0.5 µM",-6.06%
same,inhibition,"[12]; measured here: BGB combination, at 5 µM",-3.72%
same,inhibition,"[12]; measured here: cisplatin combination, at 0.5 µM",-45.9%
same,inhibition,"[12]; measured here: cisplatin combination, at 5 µM",-32.4%
same,inhibition,"[13]; BGB combination, concentration series, at 5 µM",96.3%
same,inhibition,[13]; at 0.5 µM,0.87% (inactive)
same,inhibition,"[13]; cisplatin combination, concentration series, at 5 µM",96.7%
same,inhibition,[14]; at 0.5 µM,1.39% (inactive)
same,inhibition,"[14]; measured here: combo with BGB IC20, at 0.5 µM",-1.88%
same,inhibition,"[14]; measured here: combo with cisplatin IC20, at 0.5 µM",-1.66%
same,inhibition,[15]; at 0.5 µM,-3.04% (inactive)
same,inhibition,"[15]; cisplatin combination, at 0.5 µM",-6.25%
same,inhibition,"[15]; cisplatin combination, at 5 µM",-4.4%
same,inhibition,"[15]; measured here: BGB IC40 combination 0.05 uM, at 0.05 µM",-11.4%
same,inhibition,"[15]; single agent, at 5 µM",-18.3%
same,inhibition,[16]; at 0.5 µM,-10.6% (inactive)
same,inhibition,"[16]; cisplatin combo, at 5 µM",14.8%
same,inhibition,"[16]; measured here: BGB IC40 combination, at 0.05 µM",-40.8%
same,inhibition,[16]; [29],0.155%
same,inhibition,"[16]; single agent, at 5 µM",-17.1%
same,inhibition,[17]; at 0.5 µM,-12.8% (inactive)
same,inhibition,[17]; [27],-13.1%
same,inhibition,[17]; [28],-15.2%
same,inhibition,"[17]; single agent, at 0.05 µM",1.38%
same,inhibition,"[17]; single agent, at 5 µM",-26.3%
CCCCC[C@H](O)/C=C/[C@@H]1[C@@H](C/C=C\CCCC(=O)O)[C@@H](O)C[C@H]1O (tested in a mixture with another compound),survival,[18],6.75 (inactive)
same,parasite load remaining,[19],74.8% (inactive) and 88.7% (inactive)
same,viability,[19],111% and 88.8%
same,fold change,[1]; [20],0.919 (inactive)
same,fold change,[1]; [21],1.17
same,cell count,[1]; [22],8520
same,cell count,[1]; [23],9270
same,z-score,[2]; [24],-0.0339 (inactive)
same,z-score,[2]; [25],-1.21
